Reference: PubChem BioAssay
Calls of active or inactive are those of the source. The rule behind the calls is not given here.

System: Aerobactin synthetase IucA (Klebsiella pneumoniae hvKP1)
Assay: Biochemical IucA enzyme inhibition primary screen of the Spectrum library (AID 1346200);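 note: 100% = wells without compound and 0% = wells lacking enzyme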
Conditions: malachite green pyrophosphate, A620, at 8 µM, stronger effect = lower value

Compound	activity remaining
CC(C)c1ccc2c(c1)CCC1C(C)(C(N)=O)CCCC21C (stereo not given)	103% (inactive)
COc1cc(OC)c2c(=O)c(-c3ccc4c(c3)OCO4)coc2c1	98% (inactive)
NCCCC(O)(P(=O)(O)O)P(=O)(O)O	112% (inactive)
Cc1nnc(NS(=O)(=O)c2ccc(N)cc2)s1	113% (inactive)
CC(C)N=C(N)/N=C(\N)Nc1ccc(Cl)cc1	102% (inactive)
CO[C@H]1[C@@H](O)[C@@H](C)O[C@H](O[C@H]2CCC3(C)C4CCC5(C)[C@@H](C6=CC(=O)OC6)CC[C@]5(O)[C@@H]4CC[C@]3(O)C2)[C@@H]1O (stereo not given in full)	113% (inactive)
C=C[C@@](C)(O)CCC1C(=C)C[C@H](O)C2C(C)(C)CCCC12C (stereo not given in full)	123% (inactive)
CCCCOc1cc(C(=O)NCCN(CC)CC)c2ccccc2n1	103% (inactive)
COC(=O)[C@@H]1OC(=O)C2OC23[C@@]1(C)CCC1[C@]2(C)C(C[C@@H](O)[C@]13C)C(C)(C)[C@H](OC(C)=O)C[C@@H]2OC(C)=O (stereo not given in full)	96.4% (inactive)
O=C(Oc1ccccc1C(=O)O)c1ccccc1O	115% (inactive)
